Screening data from PubChem.
Vaccinia Venus: vaccinia inhibition (Venus reporter); Vaccinia virus Venus reporter expression, fluorescence; Potency, µM (highest dose often 36.5 µM), inactives show top-dose activity change, negative = inhibition, actives largely listed as inhibitors; 0.46% of 330,000 active; calls by dose curve; tested in A549 cells; further: potency means the concentration at half of the fitted maximal effect; nearly all actives have a fitted effect of over 30% in size
FMDV inh: foot and mouth disease virus antiviral activity. FMDV antiviral cell-based qHTS. Potency, µM (highest dose often 57.9 µM), for the others: at the top dose activity change, negative = inhibition, hits mostly inhibitors. 1.2% of 410,000 active. AID 1159524; calls by dose curve; tested in HEK293T cells; further: read-out not given here; potency means the concentration at half of the fitted maximal effect; nearly all actives have a fitted effect of over 45% in size
HCMV antiviral: blocks human cytomegalovirus replication. HFF cells, HCMV-luciferase reporter, 72 h; stronger effect = lower value. activity change, negative = inhibition, % at 57.5 µM. 4.5% of 410,000 active. AID 1259415; in the data active means activity change below about -60%; inconclusive means no clear call, values can overlap the other calls; inactive means above about -39%
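After 16 h attachment at 37C, HFF cells received test compound and HCMV-luciferase (1 PFU/cell); reporter luminescence read 72 h later, data normalized against buffer-only and known inhibitor Salinomycin.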
HCV inh: inhibitors of hepatitis C virus infection; Huh7.5.1 HCVcc-Cre infection, luciferase reporter, 44 h; 3.4% of 340,000 active; Potency, µM (doses to about 41.8 µM), inactives show at the highest dose activity change, negative = inhibition, actives largely listed as inhibitors; active means well fitted inhibition curve with a large enough effect; inconclusive means small, poorly fitted or top-dose-only effect, or another doubt; inactive means no such curve, though single readings can be large or run the other way; further: potency means the concentration at half of the fitted maximal effect
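Infectious HCVcc-Cre (~0.5 moi) was added to cells just after compound, with cells seeded 4 h earlier at 1,000 per well. Luciferase activity after 44 h culture reported infection; substrate was incubated 15 min at room temperature before reading.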
Vaccinia mCherry: vaccinia inhibition (mCherry reporter). Vaccinia virus mCherry reporter infection, fluorescence. Potency, µM (highest dose often 36.5 µM), inactives show at the top dose activity change, negative = inhibition, usual class: inhibitors. 0.63% of 310,000 active; calls by dose curve; tested in A549 cells; further: potency means the concentration at half of the fitted maximal effect; nearly all actives have a fitted effect of over 35% in size
* = called active by the depositor; i = inactive; ? = inconclusive; / = no result given; [ ] = another dose, or the depositor's remark. Only some compounds are listed: those with a hit (about 7.3% of all), similar ones and a draw of the others. On the % scale 0 is the no-effect control and ±100 the full control effect.

SMILES	Vaccinia Venus	FMDV inh	HCMV antiviral	HCV inh	Vaccinia mCherry
CC1(C(=O)N2CCN(C(=O)c3ccco3)CC2)CC1(Br)Br (stereo not drawn)	/	-12%	12	10%	/
COc1ccc(-c2oc(=O)c3cc(OC)c(OC)cc3c2-c2ccc3c(c2)OCO3)cc1	-11%	3%	-19	?	-4%
Cc1ccc(NC(=O)CCNS(=O)(=O)c2ccc(OC(F)(F)F)cc2)c(O)c1	-15%	12%	-6	0%	-7%
CCN(CC)CCNC(=O)c1nn(-c2ccc(Cl)cc2)c2c1CCc1cc(OC)ccc1-2	13µM*	?	-25	?	?
COc1ccccc1NNC(=O)c1cc(C(C)(C)C)nn1Cc1ccccc1	-11%	-9%	22	-17%	-23%
CC1CCC(NC(=O)c2ccc3c(c2)N(Cc2cccc(Cl)c2)C(=O)c2ccccc2S3=O)CC1 (stereo not drawn)	-8%	41%	14	/	-2%
O=c1c2c([nH]c3ccc(Br)cc13)CCCC2	-9%	-3%	47	-24%	/
Cc1ccccc1Cn1c(=O)n(CCC(=O)NCc2ccco2)c(=O)c2sccc21	-5%	0%	?	/	-9%
CCCCOc1ccc(CNC(=O)c2cnc3sc(N4CCC(C)CC4)nn3c2=O)cc1	-11%	-28%	17	/	-16%
O=C(COC(=O)C1(c2ccc(F)cc2)CCCC1)NCc1ccc2c(c1)OCO2	/	40µM*	-60*	-7%	/
Fc1ccc(C(CCNCc2cccs2)c2ccco2)cc1 (stereo not drawn)	-11%	62%	-16	-4%	-15%
COc1ccc2c(c1)CCc1c(C(=O)NCc3ccc(Cl)cc3)noc1-2	-4%	12%	19	5%	-9%
CNC(=O)C1CCC(Cn2c(=O)c3sccc3n(CC(=O)NCc3ccc(C)cc3)c2=O)CC1 (stereo not drawn)	-2%	-7%	11	/	-2%
Clc1cccc(N2Cc3cc(N4CCOCC4)ccc3-n3nncc3C2)c1	2%	-1%	-19	/	i
COCC(=O)N(C)C[C@@H]1Oc2ncc(Br)cc2C(=O)N([C@@H](C)CO)C[C@H]1C	-16%	-1%	-2	/	-6%
O=[N+]([O-])c1ccc2ncnc(N3CCN(Cc4ccc5c(c4)OCO5)CC3)c2c1	/	?	-80*	?	/
CCCc1nc2c3ccccc3ccn2c1Cc1ccccc1	-13%	27%	77	/	7%
CCOc1ccc(CCNS(=O)(=O)c2c(C)nc3sccn3c2=O)cc1OCC	/	/	108	/	/
COc1cc(-c2ccc3oc(-c4ccsc4)cc3c2)cc(OC)c1OC	14µM*	-11%	-18	-12%	?
O=C(CCCCCn1c(SCc2ccncc2)nc2ccccc2c1=O)NCc1ccco1	/	0%	-21	10µM*	/
c1ccc2c(-c3ccc4nncn4c3)cncc2c1	-21%	-17%	-70*	/	-8%
CCc1cccc(NS(=O)(=O)c2ccc3c(c2)CC(C)N3C(=O)C2CC2)c1 (stereo not drawn)	?	0%	-80*	/	?
COc1cc(OC)c(OC)cc1/C=C/c1cc(C(=O)O)c2ccccc2n1	/	-4%	-31	11%	/
Cc1ccc(-c2csc(NC(=O)c3cccc(S(=O)(=O)N4CCN(C)CC4)c3)n2)cc1	-5%	13µM*	16	?	-11%
CCn1c(SCC(=O)NCc2ccco2)nc2ccccc2c1=O	/	-7%	-11	-7%	/
SMILES	Vaccinia Venus	FMDV inh	HCMV antiviral	HCV inh	Vaccinia mCherry
Nc1ncc([N+](=O)[O-])c(N2CCCCCC2)n1	0%	-8%	-75*	13%	i
O=[N+]([O-])c1ccc(N2CCNCC2)cc1N1CCCCC1	/	0%	-14	10µM*	/
COC(=O)C1=CN(c2ccc(OC)cc2)C(N)=C(C#N)C1c1cccc2ccccc12 (stereo not drawn)	-15%	25%	?	/	?
CCS(=O)(=O)c1nc2ccccc2n1Cc1ccccc1Cl	-6%	0%	-67*	?	i
COc1ccccc1CCNC(=O)c1cc(-c2ccccn2)nc2ccccc12	-16%	-23%	-7	11µM*	-20%
Brc1ccc2[nH]c3c(c2c1)CCC3	8%	-3%	-70*	?	-10%
Cc1c(C(=O)N/N=C/c2ccc(Cl)cc2)[nH]c2ccc(Cl)cc12	?	59%	-89*	?	?
Cc1ccccc1N(C(=O)c1snc(C(N)=O)c1N)C(C(=O)NCc1ccccc1)c1ccc(O)cc1 (stereo not drawn)	-14%	-20%	18	5.6µM*	i
C=CC(=O)Nc1cccc(Oc2ncnc3[nH]cc(-c4cnc5ccccc5c4)c23)c1	11µM*	-20%	16	?	?
Nc1ccc2ccc3cccc[n+]3c2c1	18%	-9%	-25	7.1µM*	3%
O=S(=O)(NCc1cccnc1)c1ccc(Cl)c(Cl)c1	-17%	14%	-13	6%	-5%[1.46 µM]
O=[N+]([O-])c1ccc(N2CCCC2)nc1N1CCCC1	-15%	-14%	-4	-31%	i
O=C1c2[nH]c3ccccc3c2CC1N1C(=O)c2ccccc2C1=O (stereo not drawn)	?	-20%	-28	/	?
CCOC(=O)[C@]12Cc3c(cc(OC)c(OC)c3OC)[C@H]1N(C1CCCCC1)C(=O)c1cc(OC)ccc12	?	13µM*	-99*	/	?
O=C(CN1CCOCC1)N1CC(=O)N2[C@@H](CO)[C@H](c3ccc(Br)cc3)[C@@H]2C1	/	/	-2	/	/
Cc1ccc(NNC(=O)c2cc(C(C)(C)C)nn2Cc2ccccc2)cc1	-29%	-9%	-17	?	?
CCOC(=O)[C@]12Cc3cc(C)ccc3[C@H]1N(C)C(=O)c1cc(OC)ccc12	?	40µM*	-109*	/	?
Cc1ccc(C(=O)Nc2ccc(Cl)cn2)cc1	-28%	-10%	50	?	?
O=C(CSc1nc2ccsc2c(=O)n1Cc1ccc(C(=O)O)cc1)NCc1ccco1	-7%	9%	-26	21%	-12%
COc1ccc(-c2cc(=O)c3ccccc3o2)cc1OC	0%	0%	/	/	i
O=C(NNC(=O)C(c1ccccc1)c1ccccc1)c1ccccn1	?	?	-97*	6.3µM*	?
Cc1c(C(=O)NCCCN2CCOCC2)sc2nc(-c3ccc(F)cc3)cn12	-22%	0%	-11	10µM*	-25%
CCOC(=O)C1CCN(C(=O)c2ccc3c(c2)NC(=O)/C(=C\c2ccc(C)cc2)S3)CC1	/	-15%	0	?	/
O=C1COc2ccc(C(=O)CSc3nc4ccccc4c(=O)n3-c3ccc(Cl)c(Cl)c3)cc2N1	-2%	18%	-81*	-8%	-5%
